Many of the other results were omitted from the sample, so the strongest signals are more common in it than they were.
Assays:
Assay in all cases: glycan array binding signal (z-score within array); higher = stronger binding
Settings in all cases: glycan notation: IUPAC condensed, linker removed
[1] = biological target: Fuc(a1-2)Gal(b1-4)GlcNAc(b1-3)[Fuc(a1-3)[Gal(b1-4)]GlcNAc(b1-6)]Gal(b1-4)Glc
In short: (§1)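 Glycan array data were curated from 3228 arrays in the Consortium for Functional Glycomics database and kept only where the protein sequence was available. Glycan names were converted to IUPAC-condensed notation, and columns mapping to the same glycan were averaged. The binding signal is a within-array Z-score, averaged across arrays of the same protein sequence at different concentrations or buffers and across linkers. Negative Z-scores can be read as non-binding.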

[2] = biological target: Fuc(a1-2)[Gal(a1-3)]Gal(b1-3)GlcNAc(b1-3)GalNAc
In short: as §1

[3] = biological target: Fuc(a1-2)[GalNAc(a1-3)]Gal(b1-3)GalNAc(b1-3)Gal(a1-4)Gal(b1-4)Glc
In short: as §1

[4] = biological target: Fuc(a1-2)[GalNAc(a1-3)]Gal(b1-3)GlcNAc(b1-6)GalNAc
In short: as §1

[5] = biological target: Fuc(a1-2)[GalNAc(a1-3)]Gal(b1-4)GlcNAc(b1-2)Man(a1-3)[Fuc(a1-2)[GalNAc(a1-3)]Gal(b1-4)GlcNAc(b1-2)Man(a1-6)]Man(b1-4)GlcNAc(b1-4)GlcNAc
In short: as §1

[6] = biological target: Fuc(a1-2)[GalNAc(a1-3)]Gal(b1-4)GlcNAc(b1-2)Man(a1-3)[Fuc(a1-2)[GalNAc(a1-3)]Gal(b1-4)GlcNAc(b1-2)Man(a1-6)]Man(b1-4)GlcNAc(b1-4)[Fuc(a1-6)]GlcNAc
In short: as §1

[7] = biological target: Fuc(a1-3)[Gal(b1-4)]GlcNAc(b1-2)Man(a1-3)[Fuc(a1-3)[Gal(b1-4)]GlcNAc(b1-2)Man(a1-6)]Man(b1-4)GlcNAc(b1-4)GlcNAc
In short: as §1

[8] = biological target: Fuc(a1-4)GlcNAc
In short: as §1

[9] = biological target: Gal(a1-2)Gal
In short: as §1

[10] = biological target: Gal(a1-3)Gal
In short: as §1

[11] = biological target: Gal(a1-3)Gal(b1-3)GlcNAc(b1-6)GalNAc
In short: as §1

[12] = biological target: Gal(a1-3)Gal(b1-4)GlcNAc(b1-2)Man(a1-3)[Gal(a1-3)Gal(b1-4)GlcNAc(b1-2)Man(a1-6)]Man(b1-4)GlcNAc(b1-4)GlcNAc
In short: as §1

[13] = biological target: Gal(a1-3)Gal(b1-4)[Fuc(a1-3)]GlcNAc
In short: as §1

[14] = biological target: Gal(a1-3)Gal(b1-4)[Fuc(a1-3)]GlcNAc(b1-2)Man(a1-3)[Gal(a1-3)Gal(b1-4)[Fuc(a1-3)]GlcNAc(b1-2)Man(a1-6)]Man(b1-4)GlcNAc(b1-4)GlcNAc
In short: as §1

[15] = biological target: Gal(a1-3)GalNAc
In short: as §1

[16] = biological target: Gal(a1-3)[Gal(a1-4)]Gal(b1-4)GlcNAc
In short: as §1

[17] = biological target: Gal(a1-4)Gal(b1-3)GlcNAc(b1-2)Man(a1-3)[Gal(a1-4)Gal(b1-3)GlcNAc(b1-2)Man(a1-6)]Man(b1-4)GlcNAc(b1-4)GlcNAc
In short: as §1

[18] = biological target: Gal(b1-3)Gal
In short: as §1

[19] = biological target: Gal(b1-3)GalNAc(a1-3)[Fuc(a1-2)]Gal(b1-4)GlcNAc
In short: as §1

[20] = biological target: Gal(b1-3)GlcNAc(b1-2)[Gal(b1-3)GlcNAc(b1-6)]Man(a1-6)[Gal(b1-3)GlcNAc(b1-2)Man(a1-3)]Man(b1-4)GlcNAc(b1-4)GlcNAc
In short: as §1

[21] = biological target: Gal(b1-3)GlcNAc(b1-3)Gal(b1-4)GlcNAc(b1-2)Man(a1-3)[Gal(b1-3)GlcNAc(b1-3)Gal(b1-4)GlcNAc(b1-2)Man(a1-6)]Man(b1-4)GlcNAc(b1-4)GlcNAc
In short: as §1

[22] = biological target: Gal(b1-3)[Fuc(a1-4)]GlcNAc(b1-6)GalNAc
In short: as §1

[23] = biological target: Gal(b1-4)GlcNAc(b1-2)Man(a1-3)[Gal(b1-4)GlcNAc(b1-2)Man(a1-6)]Man(b1-4)GlcNAc(b1-4)GlcNAc
In short: as §1

[24] = biological target: Gal(b1-4)GlcNAc(b1-2)Man(a1-3)[Gal(b1-4)GlcNAc(b1-2)Man(a1-6)][Gal(b1-4)GlcNAc(b1-4)]Man(b1-4)GlcNAc(b1-4)[Fuc(a1-6)]GlcNAc
In short: as §1

[25] = biological target: Gal(b1-4)GlcNAc(b1-2)[Gal(b1-4)GlcNAc(b1-6)]Man(a1-6)[Gal(b1-4)GlcNAc(b1-2)Man(a1-3)]Man(b1-4)GlcNAc(b1-4)[Fuc(a1-6)]GlcNAc
In short: as §1

[26] = biological target: Gal(b1-4)GlcNAc(b1-3)Gal(b1-3)GlcNAc
In short: as §1

[27] = biological target: Gal(b1-4)GlcNAc(b1-3)Gal(b1-4)GlcNAc(b1-2)Man(a1-3)[Gal(b1-4)GlcNAc(b1-3)Gal(b1-4)GlcNAc(b1-2)Man(a1-6)]Man(b1-4)GlcNAc(b1-4)GlcNAc
In short: as §1

[28] = biological target: Gal(b1-4)GlcNAc(b1-3)Gal(b1-4)GlcNAc(b1-3)Gal(b1-4)GlcNAc
In short: as §1

[29] = biological target: Gal(b1-4)GlcNAc(b1-3)Gal(b1-4)GlcNAc(b1-3)Gal(b1-4)GlcNAc(b1-2)Man(a1-3)[Gal(b1-4)GlcNAc(b1-3)Gal(b1-4)GlcNAc(b1-3)Gal(b1-4)GlcNAc(b1-2)Man(a1-6)]Man(b1-4)GlcNAc(b1-4)GlcNAc
In short: as §1

[30] = biological target: Gal(b1-4)GlcNAc(b1-3)Gal(b1-4)GlcNAc(b1-3)Gal(b1-4)GlcNAc(b1-2)[Gal(b1-4)GlcNAc(b1-3)Gal(b1-4)GlcNAc(b1-3)Gal(b1-4)GlcNAc(b1-6)]Man(a1-6)[Gal(b1-4)GlcNAc(b1-3)Gal(b1-4)GlcNAc(b1-3)Gal(b1-4)GlcNAc(b1-2)Man(a1-3)]Man(b1-4)GlcNAc(b1-4)[Fuc(a1-6)]GlcNAc
In short: as §1

[31] = biological target: Gal(b1-4)GlcNAc(b1-3)Gal(b1-4)GlcNAc(b1-3)GalNAc
In short: as §1

[32] = biological target: Gal(b1-4)GlcNAc(b1-3)Gal(b1-4)GlcNAc(b1-6)[Gal(b1-3)]GalNAc
In short: as §1

[33] = biological target: Gal(b1-6)Gal
In short: as §1

[34] = biological target: Gal3S(b1-4)[Fuc(a1-3)]GlcNAc6S
In short: as §1

[35] = biological target: Gal3S4S(b1-4)GlcNAc
In short: as §1

B1: SP16664B-bot-474-25-474 (Bacteroides ovatus) (protein)
chain: CEEDIEIGNKIDESSYLASTQLSGLLLDENTNKNSSVIELRNNEYSTNVVFRLSKLPQKGVDVQIAVEESYAAIYNTIHETDFEVFPAANVKIANNGTFVLAPDDKVTPSVKVTLTAFDGMEEDKTYIVPLTVTSSTEGVTFTETSKHMVLLVQDYRNKPNTNKGEDAVQTVLYFEVNDTNPLNALEFLTESGKYFFDHIVLFAANINWDPEKQRVYLANNENVQFLLDNNDKYLQPLRKAGMKIIISILGNHDEAGVAQLSDMGAREFARELAAYCRAYNLDGVAFDDEYSNSPDLSNPWLASPSAYAGSRLMYECKAVMPEKIVSLYNLGNMYSSSLQVIDGIEPGQYCDYAVADYGGAAGPGTGMTLKQCAGMSIELRRGSGNSSESTARSRKEAGYGYYMFFALDPSLYGSQVYRCQSVCKGLYDETLVYPSYYYKKNSTEREAIN
Q: For B1, which “glycan array binding signal (z-score)” value [1] is on record?
A: Its value is -0.136.

Q: What about the “glycan array binding signal (z-score)” value [2] of the same binder?
A: Its value is -0.535.

Q: And the “glycan array binding signal (z-score)” value [3]?
A: Its value is -0.296.

Q: What about the “glycan array binding signal (z-score)” value [4] of the same binder?
A: Its value is -0.622.

Q: And the “glycan array binding signal (z-score)” value [5]?
A: The value was 0.635.

Q: What about the “glycan array binding signal (z-score)” value [6] of the same binder?
A: The value was 1.16.

Q: And the “glycan array binding signal (z-score)” value [7]?
A: Its value is 2.22.

Q: And the “glycan array binding signal (z-score)” value [8]?
A: The value was 2.34.

Q: What about the “glycan array binding signal (z-score)” value [9] of the same binder?
A: Its value is 0.194.

Q: What about the “glycan array binding signal (z-score)” value [10] of the same binder?
A: Its value is -0.094.

Q: What about the “glycan array binding signal (z-score)” value [11] of the same binder?
A: Its value is 0.049.

Q: And the “glycan array binding signal (z-score)” value [12]?
A: The value was 2.23.

Q: And the “glycan array binding signal (z-score)” value [13]?
A: Its value is -0.366.

Q: And the “glycan array binding signal (z-score)” value [14]?
A: Its value is 1.65.

Q: And the “glycan array binding signal (z-score)” value [15]?
A: Its value is -0.504.

Q: And the “glycan array binding signal (z-score)” value [16]?
A: The value was -0.405.

Q: And the “glycan array binding signal (z-score)” value [17]?
A: Its value is 1.04.

Q: And the “glycan array binding signal (z-score)” value [18]?
A: Its value is -0.262.

Q: And the “glycan array binding signal (z-score)” value [19]?
A: Its value is -0.291.

Q: And the “glycan array binding signal (z-score)” value [20]?
A: The value was 0.525.

Q: What about the “glycan array binding signal (z-score)” value [21] of the same binder?
A: Its value is -0.246.

Q: What about the “glycan array binding signal (z-score)” value [22] of the same binder?
A: Its value is 0.134.

Q: And the “glycan array binding signal (z-score)” value [23]?
A: Its value is -0.21.

Q: And the “glycan array binding signal (z-score)” value [24]?
A: Its value is -0.39.

Q: What about the “glycan array binding signal (z-score)” value [25] of the same binder?
A: Its value is -0.218.

Q: What about the “glycan array binding signal (z-score)” value [26] of the same binder?
A: The value was -0.433.

Q: And the “glycan array binding signal (z-score)” value [27]?
A: Its value is 1.81.

Q: And the “glycan array binding signal (z-score)” value [28]?
A: Its value is -0.33.

Q: And the “glycan array binding signal (z-score)” value [29]?
A: Its value is 1.88.

Q: What about the “glycan array binding signal (z-score)” value [30] of the same binder?
A: Its value is 2.21.

Q: And the “glycan array binding signal (z-score)” value [31]?
A: The value was 1.54.

Q: What about the “glycan array binding signal (z-score)” value [32] of the same binder?
A: Its value is 0.334.

Q: What about the “glycan array binding signal (z-score)” value [33] of the same binder?
A: Its value is -0.141.

Q: What about the “glycan array binding signal (z-score)” value [34] of the same binder?
A: The value was 0.545.

Q: What about the “glycan array binding signal (z-score)” value [35] of the same binder?
A: The value was 0.303.

From the supplement of paper PMC8728848
